According to PubChem BioAssay AID720566 (Broad Institute, 2013):
Measured potencies and affinities stand elsewhere. Calls of active or inactive are those of the source.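 The calls were made as follows: active = in all runs, an absorbance decrease of 25% or more of the average positive control decrease; inconclusive = runs conflict, with both active and inactive results; inactive = all runs inactive, opposite-direction effects included.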

target: Protein disulfide-isomerase A6 (Homo sapiens) (UniProt Q15084); experiment: inhibitors of ERp5-mediated insulin aggregation, dose response, biochemical, turbidity, absorbance 650 nm, cherry-picked samples (AID 720566); details: Recombinant ERp5 insulin aggregation; series mostly up to 35 µM;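 also: negative values mean less insulin aggregation so ERp5 inhibition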
Sequence (Q15084 whole entry, looked up): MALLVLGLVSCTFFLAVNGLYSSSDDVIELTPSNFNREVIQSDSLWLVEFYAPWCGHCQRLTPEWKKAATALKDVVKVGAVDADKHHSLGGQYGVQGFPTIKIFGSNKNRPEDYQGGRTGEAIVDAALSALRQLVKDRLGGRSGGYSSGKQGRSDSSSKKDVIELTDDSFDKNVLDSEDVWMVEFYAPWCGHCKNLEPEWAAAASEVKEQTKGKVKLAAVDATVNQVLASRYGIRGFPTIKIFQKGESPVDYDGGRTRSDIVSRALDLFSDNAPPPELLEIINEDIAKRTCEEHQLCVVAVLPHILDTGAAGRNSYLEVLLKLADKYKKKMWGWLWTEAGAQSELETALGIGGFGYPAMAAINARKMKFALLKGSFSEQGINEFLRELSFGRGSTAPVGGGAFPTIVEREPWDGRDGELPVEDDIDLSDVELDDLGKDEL

outcome, inactive:
C[C@@H]1CN([C@H](C)CO)C(=O)Cc2cc(NC(=O)Nc3cccc4ccccc34)ccc2O[C@@H]1CN(C)Cc1ccc(C(F)(F)F)cc1, CC(C)C#Cc1ccc2c(c1)O[C@@H](CN(C)C(=O)C1CC1)[C@@H](C)CN([C@@H](C)CO)S2(=O)=O, COc1ccccc1NS(=O)(=O)c1ccc(C(=O)N2CCN(c3ccccn3)CC2)cc1, COc1ccc2c3c([nH]c2c1)[C@@H](CO)N(C(=O)c1ccc(F)cc1)CC31CCN(C(=O)Nc2cccc(F)c2)CC1, C[C@H](O)C#Cc1cnc2c(c1)C(=O)N([C@@H](C)CO)C[C@H](C)[C@H](CN(C)CC1CCCCC1)O2, Cc1cc(C(=O)Nc2cccc3c2O[C@@H](CN(C)S(=O)(=O)c2ccc(Cl)cc2)[C@@H](C)CN([C@@H](C)CO)C3=O)n(C)n1, C[C@H](CO)N1C[C@H](C)[C@H](CN(C)S(=O)(=O)c2cn(C)cn2)Oc2ncc(C#Cc3ccccc3)cc2C1=O, COc1ccc2c3c(n(C)c2c1)[C@H](CO)N(S(C)(=O)=O)CC31CCN(CC2CCCC2)CC1, O=C(C[C@@H]1C[C@H]2c3cc(NC(=O)Nc4ccccc4F)ccc3O[C@H]2[C@H](CO)O1)NCC(F)(F)F, COCC#Cc1cnc2c(c1)C(=O)N([C@H](C)CO)C[C@@H](C)[C@H](CN(C)C(=O)NC1CCCC1)O2, C[C@H]1CN([C@@H](C)CO)C(=O)c2cccc(NC(=O)c3nc4ccccc4s3)c2O[C@@H]1CN(C)C(=O)Nc1ccc(C(F)(F)F)cc1, CCC1(CC)NC(=O)N(CC(=O)OC(C)C(=O)Nc2ccc(NC(C)=O)cc2)C1=O (stereo not drawn), Cc1ccc(NC(=O)c2cccc(S(C)(=O)=O)c2)cc1, CCC(=O)Nc1ccc2c(c1)C(=O)N(C)[C@@H]1CC[C@@H](CC(=O)NCC3CC3)O[C@@H]1CO2, O=C(NN=c1c(=O)c2ccccc2c1=O)c1ccccc1, O=C(NC1CCCC1)[C@@H]1[C@@H](CO)[C@@H]2Cn3c(ccc(-c4cccnc4)c3=O)[C@H]1N2CC1CC1, C[C@H]1CN([C@@H](C)CO)C(=O)c2cc(-c3cccc(C#N)c3)cnc2O[C@@H]1CN(C)Cc1cncnc1, C/C=C/c1ccc2c(c1)O[C@@H](CN(C)S(C)(=O)=O)[C@H](C)CN([C@@H](C)CO)S2(=O)=O, COc1ccc(NC(=O)N(C)C[C@@H]2Oc3ccc(NC(=O)Nc4ccc(F)cc4)cc3CC(=O)N([C@@H](C)CO)C[C@@H]2C)cc1, COc1ccc(S(=O)(=O)N(C)C[C@@H]2Oc3ccc(NC(=O)c4ccncc4)cc3C(=O)N([C@H](C)CO)C[C@@H]2C)cc1, C[C@@H]1CN([C@H](C)CO)S(=O)(=O)c2ccc(-c3ccc(F)cc3)cc2O[C@@H]1CN(C)CC1CC1, C[C@H](CO)N1C[C@H](C)[C@@H](CN(C)Cc2ccc(C(=O)O)cc2)Oc2ccc(NS(=O)(=O)c3cccs3)cc2CC1=O, C[C@@H]1CN([C@H](C)CO)C(=O)c2cc(NC(=O)Nc3ccc(C(F)(F)F)cc3)ccc2O[C@@H]1CN(C)S(=O)(=O)c1ccc(F)cc1, COC(=O)C[C@H]1C[C@H]2c3cc(NC(=O)Cc4ccncc4)ccc3O[C@H]2[C@H](CO)O1, COc1ccc(-c2csc(NC(=O)C3CCN(C(=O)c4ccc(F)cc4)CC3)n2)cc1OC, O=C(C[C@@H]1C[C@H]2c3cc(NC(=O)CC4CC4)ccc3O[C@H]2[C@@H](CO)O1)NCc1ccc(-c2ccccc2)cc1, O=C(C[C@H]1C[C@@H]2c3cc(NC(=O)NC4CCCC4)ccc3O[C@@H]2[C@@H](CO)O1)NCc1ccc(Cl)cc1, CN(C)C(=O)C[C@@H]1C[C@H]2c3cc(NS(C)(=O)=O)ccc3O[C@H]2[C@@H](CO)O1, O=C(COC(=O)CCc1nc2ccccc2c(=O)[nH]1)Nc1c(Cl)cccc1C(F)(F)F, O=C(Nc1ccncc1)C1CCN(S(=O)(=O)c2cccc(C(F)(F)F)c2)CC1, CCCNC(=O)C[C@H]1C[C@H]2c3cc(NS(C)(=O)=O)ccc3O[C@H]2[C@@H](CO)O1, C[C@@H]1CN([C@@H](C)CO)C(=O)c2cc(C#CC3CCCCC3)cnc2O[C@@H]1CN(C)S(=O)(=O)c1ccccc1, C[C@H](CO)N1C[C@H](C)[C@H](CN(C)Cc2ccc(C(F)(F)F)cc2)Oc2ccc(NC(=O)Nc3cccc4ccccc34)cc2CC1=O
